Results: the supplement of paper PMC7411054
Where a name gives a salt, the structure may show the parent alone.

Legend:
Conditions in all cases: treatment time: 24 h
A549-ACTB-RAB5A [1] = assay: phenotypically active (imaging signature differs from DMSO and reproducible) at any of 0.3-9 uM (binary (1 = active, 0 = inactive)); higher = active
Summary of the method: (§1)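 After 24 h at 0.3, 1, 3 or 9 µM, with four wells per treatment, fifteen gene-edited A549, HepG2 and WPMY1 reporter lines carrying BFP, GFP and RFP/FusionRed were imaged live. Each well's live-cell features were expressed relative to solvent control wells. Deviation required ≥3 of 4 wells past the 95th percentile of control Euclidean distances, and reproducibility a median replicate Pearson correlation over the 95th percentile of non-replicates. Phenotypic activity rested on both.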

A549-CANX-COX4 [2] = assay: as above
Summary of the method: as §1

A549-GM130-SQSTM1 [3] = assay: as above
Summary of the method: as §1

A549-TP53BP1-CLTA [4] = assay: as above
Summary of the method: as §1

A549-TUBA1B-RELA [5] = assay: as above
Summary of the method: as §1

HepG2-ACTB-RAB5A = assay: as above
Summary of the method: as §1

HepG2-CANX-COX4 = assay: as above
Summary of the method: as §1

HepG2-GM130-SQSTM1 = assay: as above
Summary of the method: as §1

HepG2-TP53BP1-CLTA = assay: as above
Summary of the method: as §1

HepG2-TUBA1B-RELA = assay: as above
Summary of the method: as §1

WPMY1-ACTB-RAB5A = assay: as above
Summary of the method: as §1

WPMY1-CANX-COX4 = assay: as above
Summary of the method: as §1

WPMY1-GM130-SQSTM1 = assay: as above
Summary of the method: as §1

WPMY1-TP53BP1-CLTA = assay: as above
Summary of the method: as §1

WPMY1-TUBA1B-RELA = assay: as above
Summary of the method: as §1

A549-ACTB-RAB5A [6] = assay: lowest phenotypically active concentration; higher = less potent
Summary of the method: as §1

A549-CANX-COX4 [7] = assay: as above
Summary of the method: as §1

A549-GM130-SQSTM1 [8] = assay: as above
Summary of the method: as §1

A549-TP53BP1-CLTA [9] = assay: as above
Summary of the method: as §1

A549-TUBA1B-RELA [10] = assay: as above
Summary of the method: as §1

Structure (SMILES) | phenotypically active (A549-ACTB-RAB5A [1]) | phenotypically active (A549-CANX-COX4 [2]) | phenotypically active (A549-GM130-SQSTM1 [3]) | phenotypically active (A549-TP53BP1-CLTA [4]) | phenotypically active (A549-TUBA1B-RELA [5]) | phenotypically active (HepG2-ACTB-RAB5A) | phenotypically active (HepG2-CANX-COX4) | phenotypically active (HepG2-GM130-SQSTM1) | phenotypically active (HepG2-TP53BP1-CLTA) | phenotypically active (HepG2-TUBA1B-RELA) | phenotypically active (WPMY1-ACTB-RAB5A) | phenotypically active (WPMY1-CANX-COX4) | phenotypically active (WPMY1-GM130-SQSTM1) | phenotypically active (WPMY1-TP53BP1-CLTA) | phenotypically active (WPMY1-TUBA1B-RELA) | lowest phenotypically active concentration (A549-ACTB-RAB5A [6]) | lowest phenotypically active concentration (A549-CANX-COX4 [7]) | lowest phenotypically active concentration (A549-GM130-SQSTM1 [8]) | lowest phenotypically active concentration (A549-TP53BP1-CLTA [9]) | lowest phenotypically active concentration (A549-TUBA1B-RELA [10])
CCN(CC)C(C)CN1c2ccccc2Sc2ccccc21 (stereo unspecified) [profenamine] | 0 (inactive) | 0 (inactive) | 0 (inactive) | 0 (inactive) | 0 (inactive) | 0 (inactive) | 0 (inactive) | 0 (inactive) | 0 (inactive) | 0 (inactive) | 0 (inactive) | 0 (inactive) | 0 (inactive) | 0 (inactive) | 0 (inactive) | – | – | – | – | –
C#C[C@]1(O)CC[C@H]2[C@@H]3CCc4cc(OC)ccc4[C@H]3CC[C@@]21C [mestranol] | 0 (inactive) | 0 (inactive) | 0 (inactive) | 0 (inactive) | 0 (inactive) | 0 (inactive) | 0 (inactive) | 0 (inactive) | 0 (inactive) | 0 (inactive) | 0 (inactive) | 0 (inactive) | 0 (inactive) | 0 (inactive) | 0 (inactive) | – | – | – | – | –
COC(=O)C1=CO[C@@H](O[C@@H]2O[C@H](CO)[C@@H](O)[C@H](O)[C@H]2O)[C@H]2[C@@H]1C(=O)C[C@@H]2C [Verbenaline] | 0 (inactive) | 0 (inactive) | 0 (inactive) | 0 (inactive) | 0 (inactive) | 0 (inactive) | 0 (inactive) | 0 (inactive) | 0 (inactive) | 0 (inactive) | 0 (inactive) | 0 (inactive) | 0 (inactive) | 0 (inactive) | 0 (inactive) | – | – | – | – | –
CC(=O)OCC(=O)[C@@]12OC3(CCCC3)O[C@@H]1C[C@H]1[C@@H]3CCC4=CC(=O)C=C[C@]4(C)[C@@]3(F)[C@@H](O)C[C@@]12C [amcinonide] | 1 (active) | 1 (active) | 1 (active) | 1 (active) | 1 (active) | 0 (inactive) | 0 (inactive) | 0 (inactive) | 0 (inactive) | 0 (inactive) | 0 (inactive) | 0 (inactive) | 0 (inactive) | 0 (inactive) | 0 (inactive) | ≤ 0.3 µM | ≤ 0.3 µM | ≤ 0.3 µM | ≤ 0.3 µM | ≤ 0.3 µM
C[C@@H]1O[C@@H](OC[C@H]2O[C@@H](Oc3c(-c4ccc(O)c(O)c4)oc4cc(O)cc(O)c4c3=O)[C@H](O)[C@@H](O)[C@@H]2O)[C@H](O)[C@H](O)[C@H]1O [Quercétine-3-rutinoside] | 1 (active) | 0 (inactive) | 0 (inactive) | 0 (inactive) | 0 (inactive) | 0 (inactive) | 0 (inactive) | 0 (inactive) | 0 (inactive) | 0 (inactive) | 0 (inactive) | 0 (inactive) | 0 (inactive) | 0 (inactive) | 0 (inactive) | 9 µM | – | – | – | –
CCC(=O)OCC(=O)[C@@]1(OC(=O)CC)[C@@H](C)C[C@H]2[C@@H]3CCC4=CC(=O)C=C[C@]4(C)[C@@]3(Cl)[C@@H](O)C[C@@]21C [beclomethasone-dipropionate] | 1 (active) | 1 (active) | 1 (active) | 1 (active) | 1 (active) | 0 (inactive) | 0 (inactive) | 0 (inactive) | 0 (inactive) | 0 (inactive) | 0 (inactive) | 0 (inactive) | 0 (inactive) | 0 (inactive) | 0 (inactive) | ≤ 0.3 µM | ≤ 0.3 µM | ≤ 0.3 µM | ≤ 0.3 µM | ≤ 0.3 µM
C[C@H]1C[C@@H]2[C@H]([C@@H](O)C[C@@]3(C)[C@H]2CC[C@]3(O)C(=O)CO)[C@@]2(C)C=CC(=O)C=C12 [methylprednisolone] | 1 (active) | 1 (active) | 1 (active) | 1 (active) | 1 (active) | 0 (inactive) | 0 (inactive) | 0 (inactive) | 0 (inactive) | 0 (inactive) | 0 (inactive) | 0 (inactive) | 0 (inactive) | 0 (inactive) | 0 (inactive) | ≤ 0.3 µM | ≤ 0.3 µM | ≤ 0.3 µM | ≤ 0.3 µM | ≤ 0.3 µM
COc1cc(N2CCC(O)CC2)ccc1Nc1cc(Nc2ccccc2S(=O)(=O)C(C)C)c2cc[nH]c2n1 [Mps1-IN-1 dihydrochloride] | 1 (active) | 1 (active) | 1 (active) | 1 (active) | 1 (active) | 1 (active) | 1 (active) | 1 (active) | 1 (active) | 1 (active) | 1 (active) | 1 (active) | 1 (active) | 1 (active) | 0 (inactive) | 9 µM | 9 µM | 9 µM | 9 µM | 9 µM
CN(C)CC(=O)N1CCC[C@@H](n2nc(-c3ccc(Oc4ccccc4)cc3)c3c(N)ncnc32)C1 | 1 (active) | 1 (active) | 1 (active) | 1 (active) | 1 (active) | 1 (active) | 1 (active) | 1 (active) | 1 (active) | 1 (active) | 1 (active) | 1 (active) | 1 (active) | 1 (active) | 1 (active) | 1 µM | 9 µM | 1 µM | 9 µM | 1 µM
CO/N=C/C1=CCCN(C)C1 [Milameline hydrochloride] | 0 (inactive) | 0 (inactive) | 0 (inactive) | 0 (inactive) | 0 (inactive) | 0 (inactive) | 0 (inactive) | 0 (inactive) | 0 (inactive) | 0 (inactive) | 0 (inactive) | 0 (inactive) | 0 (inactive) | 0 (inactive) | 0 (inactive) | – | – | – | – | –
C#CCN(C)Cc1ccccc1 [pargyline] | 0 (inactive) | 0 (inactive) | 0 (inactive) | 0 (inactive) | 0 (inactive) | 0 (inactive) | 0 (inactive) | 0 (inactive) | 0 (inactive) | 0 (inactive) | 0 (inactive) | 0 (inactive) | 0 (inactive) | 0 (inactive) | 0 (inactive) | – | – | – | – | –
